Activity calls are given as the source filed them.
Tests used:
[1] = test system: Human papillomavirus type 1a protein E7 (residues 44-93); test: small molecules binding HPV E7 44-93 – biochemical, small-molecule microarray, residues 44-93, 635 nm fluorescence, primary screen (AID 1108); settings: fluorescence 635 nm, higher = more signal;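 note: E7 fragment applied at 1 µg/mL in TBST for 1 h at 4 C; score combines spot fluorescence with its signal to noise ratio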
[2] = hepatitis C replication reporter changes, two-sided – Huh7 cells, luciferase reporter, HCV replication inhibitor project, primary screen (AID 1109); settings: Huh7 HCV replicon luciferase reporter, 48 h; higher = more signal;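 note: huh7 hepatoma cells harbouring a luciferase neomycin HCV replicon reporter; luciferase luminescence as measure of HCV replicon replication; test concentration not given here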
[3] = molecular target: Left-right determination factor 2 (Homo sapiens) (UniProt O00292); test: small molecules binding LEFTY2 protein – biochemical, small-molecule microarray, 635 nm fluorescence scan, primary screen (AID 1110); settings: higher = more signal
Sequence of Left-right determination factor 2 (Homo sapiens) (O00292 whole entry, looked up): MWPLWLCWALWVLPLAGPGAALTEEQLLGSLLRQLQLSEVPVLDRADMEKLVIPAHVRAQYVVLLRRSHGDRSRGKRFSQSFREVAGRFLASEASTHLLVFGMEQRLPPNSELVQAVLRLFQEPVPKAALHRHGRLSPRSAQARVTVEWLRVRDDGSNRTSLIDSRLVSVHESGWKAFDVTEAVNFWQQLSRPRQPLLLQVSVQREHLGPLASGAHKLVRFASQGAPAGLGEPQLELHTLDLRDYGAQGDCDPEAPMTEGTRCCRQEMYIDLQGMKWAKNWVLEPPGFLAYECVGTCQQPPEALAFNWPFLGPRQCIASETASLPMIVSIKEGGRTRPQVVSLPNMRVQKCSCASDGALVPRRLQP

[4] = molecular target: Calmodulin-1 (Homo sapiens) (UniProt P0DP23); test: small molecules binding calmodulin-1 with EGTA – biochemical, small-molecule microarray, Cy5-labelled CALM1, profiling panel (AID 1111); settings: Cy5-CALM1 binding fluorescence, higher = more signal;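 note: labelled calmodulin applied in Tris saline Tween buffer holding calcium plus EGTA and DTT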
[5] = molecular target: Calmodulin-1 (Homo sapiens) (UniProt P0DP23); test: small molecules binding Ca-loaded calmodulin-1 – biochemical, small-molecule microarray, Cy5-labelled CALM1, plus calcium, artefact control for SMM control-protein annotation, profiling panel (AID 1112); settings: Cy5-CALM1 binding fluorescence, higher = more signal;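 note: score merges spot fluorescence with signal to noise from triplicate slides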
[6] = probe aWnt5a binding to arrayed compounds – biochemical, biotinylated probe, 635/667 nm fluorescence, primary screen (AID 1113); settings: small-molecule microarray, higher = more signal;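 note: score merges 667 nm fluorescence intensity with signal-to-noise per printed feature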
[7] = probe aShh binding to arrayed compounds – biochemical, biotinylated probe, 635/667 nm fluorescence, primary screen (AID 1114); settings: small-molecule microarray, higher = more signal;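 note: probe is biotin-labelled aShh protein from a stem cell growth factor screen; measures binding of labelled protein to compounds printed on the slide; score merges feature fluorescence at 667 nm with signal-to-noise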
[8] = probe aNog binding to arrayed compounds – biochemical, biotinylated probe, 635/667 nm fluorescence, primary screen (AID 1115); settings: small-molecule microarray, higher = more signal;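 note: probe is biotinylated aNog protein used at 0.15 µg/mL for 1 h at 4 C; z-score combines 667 nm fluorescence of each spot with its signal to noise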
[9] = molecular target: Torsin-1A-interacting protein 1 (Homo sapiens) (UniProt Q5JTV8); test: compound microarray binding of lysate hLAP1 – cell lysate, small-molecule microarray, COS7 lysate, 635/667 nm fluorescence, primary screen (AID 1116); settings: 635 nm fluorescence, higher = more signal
Sequence of Torsin-1A-interacting protein 1 (Homo sapiens) (Q5JTV8 whole entry, looked up): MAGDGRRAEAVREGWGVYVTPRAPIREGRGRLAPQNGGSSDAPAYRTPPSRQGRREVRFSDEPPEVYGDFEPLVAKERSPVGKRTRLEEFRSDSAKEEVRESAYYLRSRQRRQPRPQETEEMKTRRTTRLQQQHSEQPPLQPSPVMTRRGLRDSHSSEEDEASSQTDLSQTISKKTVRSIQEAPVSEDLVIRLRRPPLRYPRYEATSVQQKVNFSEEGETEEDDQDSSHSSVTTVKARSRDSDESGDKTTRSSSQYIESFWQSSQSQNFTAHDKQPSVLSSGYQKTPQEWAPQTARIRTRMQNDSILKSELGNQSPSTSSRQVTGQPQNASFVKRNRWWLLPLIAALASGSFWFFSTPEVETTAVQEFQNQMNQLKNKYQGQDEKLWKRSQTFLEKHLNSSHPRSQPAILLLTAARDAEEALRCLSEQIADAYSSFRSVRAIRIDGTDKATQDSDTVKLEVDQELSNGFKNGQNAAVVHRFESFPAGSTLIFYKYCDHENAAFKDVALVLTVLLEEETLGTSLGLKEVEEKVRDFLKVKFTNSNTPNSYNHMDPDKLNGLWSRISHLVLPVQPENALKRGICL

[10] = molecular target: Alpha-bungarotoxin (Bungarus multicinctus) (UniProt P60615); test: compounds binding labelled alpha-BTX control protein – biochemical, small-molecule microarray, Alexa647 label, 635/667 nm fluorescence, artefact control for SMM control protein annotation, profiling panel (AID 1117); settings: alpha-BTX-A647 binding fluorescence, higher = more signal
Sequence of Alpha-bungarotoxin (Bungarus multicinctus) (P60615 whole entry, looked up): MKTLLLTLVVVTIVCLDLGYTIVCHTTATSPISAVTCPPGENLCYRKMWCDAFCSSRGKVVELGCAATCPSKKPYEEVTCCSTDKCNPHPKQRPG

Albumin (Bos taurus) = Albumin (Bos taurus) (UniProt P02769); test: compounds binding labelled BSA control protein – biochemical, small-molecule microarray, Alexa647 label, 635/667 nm fluorescence, artefact control for SMM control protein annotation, profiling panel (AID 1118); settings: BSA-A647 binding, fluorescence 635 nm, higher = more signal;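 note: score merges 667 nm emission intensity and signal-to-noise per printed compound spot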
Sequence of Albumin (Bos taurus) (P02769 whole entry, looked up): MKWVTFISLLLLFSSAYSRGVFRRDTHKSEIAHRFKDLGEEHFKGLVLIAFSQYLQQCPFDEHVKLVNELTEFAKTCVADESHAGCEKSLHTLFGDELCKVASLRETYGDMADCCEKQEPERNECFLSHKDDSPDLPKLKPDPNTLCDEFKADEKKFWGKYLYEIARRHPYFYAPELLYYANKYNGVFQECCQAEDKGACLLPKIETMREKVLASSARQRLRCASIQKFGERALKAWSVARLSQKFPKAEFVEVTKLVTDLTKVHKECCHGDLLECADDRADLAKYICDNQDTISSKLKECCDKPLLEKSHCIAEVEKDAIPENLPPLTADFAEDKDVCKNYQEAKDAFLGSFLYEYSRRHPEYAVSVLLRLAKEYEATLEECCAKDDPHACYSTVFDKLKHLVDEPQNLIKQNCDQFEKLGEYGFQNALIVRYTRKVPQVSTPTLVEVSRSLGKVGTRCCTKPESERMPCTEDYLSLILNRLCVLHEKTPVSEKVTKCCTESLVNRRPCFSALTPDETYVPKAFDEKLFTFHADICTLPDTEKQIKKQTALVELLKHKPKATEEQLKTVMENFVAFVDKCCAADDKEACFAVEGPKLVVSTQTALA

[11] = probe aXIP binding to arrayed compounds – biochemical, NeuroSMM set, 635/667 nm fluorescence, primary screen (AID 1119); settings: small-molecule microarray, higher = more signal, called active from +8 up or from −8 down;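 note: probe is the protein aXip251-270 applied at 1 µg/mL to compound-printed slides; binding of probe to printed compounds measured as 667 nm fluorescence plus signal to noise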
[12] = probe aNOTCH3 binding on compound microarray – biochemical, small-molecule microarray, 635/667 nm fluorescence, primary screen (AID 1120); settings: higher = more signal;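 note: probe is a biotin-tagged antibody raised against NOTCH3 rather than NOTCH3 protein; score merges spot fluorescence near 667 nm with spot signal to noise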
[13] = probe aNOTCH2 binding on compound microarray – biochemical, small-molecule microarray, 635/667 nm fluorescence, primary screen (AID 1121); settings: higher = more signal;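 note: score merges feature fluorescence read at 667 nm with its signal to noise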
[14] = molecular target: Carbonic anhydrase 2 (Homo sapiens) (UniProt P00918); test: compounds binding carbonic anhydrase 2 – biochemical, small-molecule microarray, Alexa647-labelled CAII, profiling panel (AID 1122); settings: CAII-A647 binding fluorescence, higher = more signal
[15] = COS7 lysate on small-molecule microarray, probe aHis, 635 nm (AID 1123); settings: COS7 cell lysate, fluorescence, higher = more signal;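 note: z-score combines 667nm fluorescence intensity with signal-to-noise per printed compound spot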
[16] = probe aLAP1 signal on lysate-treated microarray – cell lysate, small-molecule microarray, COS7 lysate, primary screen (AID 1124); settings: probe aLAP1, fluorescence, higher = more signal;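 note: lysate comes from COS7 cells expressing LAP1 and is applied at 0.3 µg/mL; score merges spot fluorescence near 667 nm with signal-to-noise over triplicate slides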
Sam68 (KHDRBS1) = test: compounds binding KHDRBS1 protein – biochemical, small-molecule microarray, 635 nm fluorescence, primary screen (AID 1125); settings: higher = more signal;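 note: score merges 667 nm channel intensity with signal to noise over triplicate slides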
[17] = test system: Chordin-like protein 2 (CHRDL2); test: compounds binding chordin-like 2 – biochemical, small-molecule microarray, 635 nm fluorescence, primary screen (AID 1126); settings: fluorescence 635 nm, higher = more signal;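 note: printed compound slides probed with Chrdl2 protein at 4 µg/mL for 1 h at 4 C; score merges 667 nm emission intensity with signal to noise over three replicate slides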
[18] = molecular target: Concanavalin-A (Canavalia ensiformis) (UniProt P02866); test: compounds binding concanavalin A lectin – biochemical, small-molecule microarray, Alexa647 label, 635 nm, artefact control for SMM control protein annotation, primary screen (AID 1127); settings: ConA-A647 binding fluorescence, higher = more signal;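 note: z combines 667 nm emission intensity with signal-to-noise across three replicate slides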
Sequence of Concanavalin-A (Canavalia ensiformis) (P02866 whole entry, looked up): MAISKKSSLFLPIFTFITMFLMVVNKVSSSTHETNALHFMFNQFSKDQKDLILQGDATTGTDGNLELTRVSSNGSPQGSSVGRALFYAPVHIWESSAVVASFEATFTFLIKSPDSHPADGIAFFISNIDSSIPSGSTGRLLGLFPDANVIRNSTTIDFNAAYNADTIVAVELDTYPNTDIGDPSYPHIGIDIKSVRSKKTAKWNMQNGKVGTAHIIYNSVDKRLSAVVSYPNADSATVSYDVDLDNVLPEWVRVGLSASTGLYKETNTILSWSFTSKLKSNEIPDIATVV

SMILES | composite z-score [1] | z-score [2] | composite z-score [3] | composite z-score [4] | composite z-score [5] | composite z-score [6] | composite z-score [7] | composite z-score [8] | composite z-score [9] | composite z-score [10] | composite z-score (Albumin (Bos taurus)) | composite Z-score [11] | composite z-score [12] | composite z-score [13] | composite z-score [14] | composite z-score [15] | composite z-score [16] | composite z-score (Sam68 (KHDRBS1)) | composite z-score [17] | composite z-score [18]
COC(=O)[C@@H]1CC[C@H](C)[C@@H](c2ccc(C)cc2)N1C(=O)c1ccc(C=NOC(C)CN2CCCCc3nc(C)c(C)cc32)cc1 (stereo not given in full) | -0.278 | -3.62 | 0.359 | -0.0385 | 0.076 | 0.0437 | 0.0893 | 0.0274 | 0.652 | 0.709 | 0.594 | -0.317 (inactive) | 0.0916 | -0.0707 | -0.0862 | 0.125 | 0.388 | 0.0689 | 0.62 | 0.951
CCN1C(=O)[C@H]2[C@H]3[C@H](O)[C@H](O)CC(=NOCC=C(C)CCC=C(C)C)[C@H]3CC[C@H]2C1=O | 0.614 | -0.504 | 1.01 | -1.01 | -2.13 | -0.0704 | -0.0626 | 0.161 | 0.507 | -0.476 | -1.33 | -0.768 (inactive) | 0.0876 | -0.182 | 0.578 | 0.41 | 0.714 | 1.3 | 1.3 | -0.0616
COCCCNC(=O)[C@@]1(CCS(=O)(=O)c2ccccc2)N=C(c2ccc(OCCCO)cc2)O[C@H]1c1ccccc1 | 0.432 | -1.2 | -0.133 | 0.361 | 0.4 | 0.525 | 0.179 | 2.11 | 2.95 | 2.44 | 0.533 | 0.164 (inactive) | 0.303 | 0.529 | 0.577 | 3 | 1.01 | 1.31 | -0.0021 | 0.261
COc1ccccc1CN1C(=O)c2ccccc2[C@@H](C(=O)NCC(F)(F)F)[C@@H]1c1ccc(CO)cc1 | 1.44 | -1.26 | -0.155 | 0.313 | 0.229 | -0.107 | 0.0446 | -0.425 | 0.488 | 0.472 | 0.522 | -0.786 (inactive) | -0.15 | -0.167 | 0.595 | 0.839 | 0.0761 | 1.33 | -0.365 | 0.721
COc1ccccc1CN1C(=O)c2ccccc2[C@@]2(Cc3ccccc3N(C(C)C)C2=O)[C@@H]1c1ccc(CO)cc1 | -0.0853 | -0.318 | -0.88 | -0.37 | -0.772 | -0.12 | -0.0553 | 0.005 | -0.509 | 1.12 | 0.282 | 0.0371 (inactive) | -0.0581 | -0.117 | -0.0384 | 0.209 | 0.21 | -0.067 | -0.381 | 0.262
O=C(CS)NCCCCCNC(=O)[C@@H]1C[C@@H]2C(=O)N[C@@H](Cc3ccccc3)C(=O)N2[C@@H]1c1ccc(O)cc1 | 0.985 | -0.374 | 0.514 | 0.283 | -0.11 | 0.0004 | 0.149 | -0.122 | 0.858 | 1.48 | -0.814 | 0.346 (inactive) | -0.0647 | -0.0756 | 0.674 | 1.37 | 0.154 | 1.3 | 0.617 | 0.874

From PubChem BioAssay
